Measured values published in ChEMBL document CHEMBL2218924, “A broad activity screen in support of a chemogenomic map for kinase signalling research and drug discovery” (Biochem J, 2013).

Biological target: T1, Serine/threonine-protein kinase D2 (Homo sapiens) (UniProt Q9BZL6)
T1 sequence (whole entry): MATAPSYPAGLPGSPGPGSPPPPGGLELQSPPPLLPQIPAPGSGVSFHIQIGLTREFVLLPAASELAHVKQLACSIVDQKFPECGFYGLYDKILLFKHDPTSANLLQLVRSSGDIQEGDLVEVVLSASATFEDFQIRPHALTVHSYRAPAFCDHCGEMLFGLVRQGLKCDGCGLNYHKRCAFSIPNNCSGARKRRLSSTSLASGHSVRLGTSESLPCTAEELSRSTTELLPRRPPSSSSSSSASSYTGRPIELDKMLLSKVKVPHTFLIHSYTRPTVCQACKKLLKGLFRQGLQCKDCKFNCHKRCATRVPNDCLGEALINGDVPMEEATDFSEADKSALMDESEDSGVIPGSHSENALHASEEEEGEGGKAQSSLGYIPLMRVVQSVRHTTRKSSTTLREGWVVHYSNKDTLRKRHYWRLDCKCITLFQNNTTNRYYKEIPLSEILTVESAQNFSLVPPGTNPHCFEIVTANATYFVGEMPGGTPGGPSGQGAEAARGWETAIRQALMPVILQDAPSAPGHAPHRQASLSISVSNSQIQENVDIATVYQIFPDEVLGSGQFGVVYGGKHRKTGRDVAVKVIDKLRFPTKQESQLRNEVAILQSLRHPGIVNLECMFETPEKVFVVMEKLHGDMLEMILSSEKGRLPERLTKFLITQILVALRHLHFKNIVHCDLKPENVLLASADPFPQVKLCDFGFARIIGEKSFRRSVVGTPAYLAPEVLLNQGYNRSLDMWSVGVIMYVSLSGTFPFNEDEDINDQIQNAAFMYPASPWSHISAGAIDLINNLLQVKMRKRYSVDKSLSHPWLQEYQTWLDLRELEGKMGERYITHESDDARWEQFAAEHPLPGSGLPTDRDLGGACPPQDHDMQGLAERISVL
Conditions: at 10 µM

Row | SMILES | residual activity [%]
1 | CC(C)(C)c1nc2c3ccc(F)cc3c3c(=O)[nH]ccc3c2[nH]1 | 22
2 | CCN1/C(=C/C(C)=O)Sc2ccc(OC)cc21 | 70
3 | N#Cc1c(NC(=O)c2cccc3ccccc23)sc2c1CCCC2 | 93
4 | Nc1nc(Nc2ccc(S(N)(=O)=O)cc2)nn1C(=O)c1c(F)cccc1F | 78
5 | NC(=O)c1cccc(-c2cc(Nc3ccc(OC(F)(F)F)cc3)ncn2)c1 | 91
6 | N#C/C(=C\c1ccc(O)c(O)c1)C(=O)NCc1ccccc1 | 102
7 | Nc1nccc(-c2c(-c3ccc(F)cc3)ncn2C2CCNCC2)n1 | 49
8 | Fc1ccc(-c2nc3n(c2-c2ccncc2)CCS3)cc1 | 89
9 | O=C(NC(NC(=S)Nc1ccc(F)c([N+](=O)[O-])c1)C(Cl)(Cl)Cl)C(c1ccccc1)c1ccccc1 (centres undefined) | 100
10 | CN([C@@H](Cc1ccc(OS(=O)(=O)c2cccc3cnccc23)cc1)C(=O)N1CCN(c2ccccc2)CC1)S(=O)(=O)c1cccc2cnccc12 | 79
11 | NC(=O)c1ccc(-c2nc(-c3ccc4c(c3)OCCO4)c(-c3ccccn3)[nH]2)cc1 | 87
12 | CCN(CC)CCNC(=O)c1c(C)[nH]c(/C=C2\C(=O)Nc3ccc(Cl)cc32)c1C | 16
13 | O=c1c(-c2ccc(F)cc2)c(-c2ccncc2)[nH]n1-c1ccc(Cl)cc1 | 73
14 | O=C(CCCc1ccc(-c2ccccc2F)cc1)Nc1ccc(O)cc1 | 98
